Source: PubChem
Shown is part of a subset that was picked to be rich in hits.
LASV entry inh: qHTS for Inhibitors of binding or entry into cells for Lassa Virus; Lassa virus pseudotype entry inhibition, cell reporter; Potency, µM (doses to about 37.9 µM), for inactives: at the highest dose activity change, negative = inhibition, most hits filed as inhibitors; 300,000 compounds, 1.2% hits; calls by dose curve; tested in HEK293 cells; further: potency means the concentration at half of the fitted maximal effect; on the % scale 0 is the no-effect control and ±100 the full control effect; nearly all actives have a fitted effect of over 50% in size
Shiga inhibitor: A qHTS for Small Molecule Inhibitors of Shiga Toxin; Vero cells, Shiga toxin protein synthesis inhibition reporter; inhibition, % at 38.7 µM; 290,000 compounds, 9.2% hits; AID 2315, 2010; in the data active means inhibition mostly above about 28%, no sharp cut-off; inactive means mostly below about 43%; further: 0% is about no effect
MARV entry inh: qHTS for inhibitors of binding or entry into cells for Marburg Virus; Marburg virus pseudotyped entry inhibition, cell reporter; Potency, µM (titrated, usually from 37.8 µM), without a hit: at the highest dose activity change, negative = inhibition, usual class: inhibitors; 300,000 compounds, 1.8% hits; calls by dose curve; tested in HEK293 cells; further: potency means the concentration at half of the fitted maximal effect; on the % scale 0 is the no-effect control and ±100 the full control effect
VACV mCherry inh: qHTS for Stage-Specific Inhibitors of Vaccinia Orthopoxvirus: mCherry Reporter Primary qHTS. Vaccinia virus mCherry reporter infection, fluorescence. Potency, µM (titrated, usually from 36.5 µM), inactives show at the highest dose activity change, negative = inhibition, usual class: inhibitors. 310,000 compounds, 0.63% hits; calls by dose curve; tested in A549 cells; further: potency means the concentration at half of the fitted maximal effect; on the % scale 0 is the no-effect control and ±100 the full control effect; nearly all actives have a fitted effect of over 35% in size
VACV Venus inh: qHTS for Stage-Specific Inhibitors of Vaccinia Orthopoxvirus: Venus Reporter Primary qHTS; Vaccinia virus Venus reporter expression, fluorescence; Potency, µM (titrated, usually from 36.5 µM), for the others: top-dose activity change, negative = inhibition, most hits filed as inhibitors; AID 720580, 2013; 330,000 compounds, 0.46% hits; calls by dose curve; tested in A549 cells; further: potency means the concentration at half of the fitted maximal effect; on the % scale 0 is the no-effect control and ±100 the full control effect; nearly all actives have a fitted effect of over 30% in size
Cycloheximide cs: Cycloheximide Counterscreen for Small Molecule Inhibitors of Shiga Toxin. cell reporter, cycloheximide protein synthesis inhibition counterscreen. max response, %. AID 2314, 2010. 300,000 compounds, 12% hits; in the data active means max response mostly above about 13%, no sharp cut-off; inactive means mostly below about 14%; further: read at 38.3 µM for the half of the compounds with a filed dose; 0% is about no effect
An asterisk follows results filed as active; i = inactive; ? = inconclusive; / = no result given; + = active, no number; [ ] = another dose, or the depositor's remark.

SMILES	LASV entry inh	Shiga inhibitor	MARV entry inh	VACV mCherry inh	VACV Venus inh	Cycloheximide cs
CCN(CC)c1ccc(C=N/C(C#N)=C(\N)C#N)cc1	23.7%	54.1*	29.7%	-3.0%	0.5%	27.7*
CCCC(=O)Nc1ccc(NC(=O)C2CC2)cn1	26.2%	17.2	-3.3%	-1.0%	-4.2%	26.3*
Cc1ccc(S(=O)(=O)Nc2ccc(Nc3ccccc3)cc2)cc1	-2.9%[46.1 µM]	-1.8	?	?	-9.4%	-3.3
COC(=O)CC1(c2ccccc2)C(=O)c2ccccc2C1=O	-12.6%	-13.9	-12.9%	/	/	0.7
Fc1cccc(-c2cc3nc(-c4ccccc4)cc(N4CCC5(CC4)OCCO5)n3n2)c1	?	-0.7	?	/	-16.0%	-4.2
CCOc1ccccc1C(=O)Nc1ccc2nc3c(c(Nc4ccc(OC)c(OC)c4)c2c1)CCCC3	10µM*	/	?	-29.8%	?	/
Cc1c(NS(C)(=O)=O)cccc1-c1nc2ccccc2s1	?	/	9.9%[46.1 µM]	-25.6%	-29.3%	/
CCCNC(=O)c1nnsc1S(=O)c1ccc(Cl)cc1 (stereo not drawn)	?	17.7	?	?	?	36.0*
C/C(=N\NS(=O)(=O)c1ccc(C)c([N+](=O)[O-])c1)c1cc2ccccc2o1	9.1%	16.8	-2.3%	/	/	-1.5
Cc1ccnc(SCC(=O)c2cccs2)n1	?	83.7*	?	i	-19.7%	38.0*
C/C=C\C(=O)Nc1cccc(C2=NOC3(C2)C[C@@H](C(N)=O)N(C(=O)CC(c2ccccc2)c2ccccc2)C3)c1 (stereo partly drawn)	/	-7.8	/	?	?	-2.6
O=C(Nc1ccc(Cl)cn1)Nc1ccccc1F	3.2%	52.6*	?	/	/	17.7
CC(CCN1CCc2nc(-c3ccccc3)c(-c3ccccc3)cc2C1)=NOC[C@@H](O)[C@H]1O[C@@H]2OC(C)(C)O[C@H]2[C@@H]1O	/	/	25.9%[14.2 µM]	/	/	/
COc1ccc(CNc2ncnc3c2cnn3-c2ccc(Cl)cc2)cc1	29.7%[46.1 µM]	/	/	-12.4%	1.6%	/
Cc1ccc2nsnc2c1NC(=O)c1cccnc1Cl	9.3%	-6.6	1.4%	i	-6.6%	-4.6
O=C(NCc1cccs1)C1CCN(C(=O)N2CCOc3ccc(Cl)cc32)CC1	?	/	/	-0.8%	-0.8%	/
Cc1ccc(NC(=O)C(OC(=O)c2ccc(C=O)cc2)c2ccccc2)cc1Cl (stereo not drawn)	?	5.4	-9.6%[46.1 µM]	-5.6%	-5.8%	14.7*
Cc1cc(OCC(=O)NC(C)(C)C)ccc1Cl	?	21.8*	?	i	-13.6%	50.7*
CCOC(=O)CSC1=C(C#N)[C@H](c2ccc3c(c2)OCO3)CC(=O)N1	/	/	15.8µM*	/	/	/
O=C(NCc1ccco1)c1ccc(=O)[nH]n1	17.6%	-2.0	0.4%[46.1 µM]	/	-26.8%	-2.3
COc1ccc(CCNC(=O)CCCn2c(=O)c3ccccc3n(CC(=O)Nc3c(C)cc(C)cc3C)c2=O)cc1OC	17.4%[46.1 µM]	/	-8.1%[46.1 µM]	5.0%	3.3%	/
CCN(CC)S(=O)(=O)c1ccc2nc(NC(=O)c3cccs3)sc2c1	18.3%	64.8*	9.4%[46.1 µM]	-6.9%	-20.1%	48.0*
Cc1oc(-c2cccc(NC(=O)C3CCCN(C)C3)c2)nc1CNC(=O)c1coc2c1C(=O)CCC2 (stereo not drawn)	/	/	/	-23.0%	-29.3%	/
COc1ccc(S(=O)(=O)NCC(c2ccco2)N2CCN(c3ccc(F)cc3)CC2)cc1C (stereo not drawn)	?	/	/	-21.9%	-18.8%	/
CCCNC(=O)c1ccc2c(c1)N=C(C)c1c(C)ccc(C)c1S2	?	/	?	?	-18.8%	/
SMILES	LASV entry inh	Shiga inhibitor	MARV entry inh	VACV mCherry inh	VACV Venus inh	Cycloheximide cs
Cc1cccc(N2CCN(C(=O)C3CCCN(S(=O)(=O)c4cccc5nsnc45)C3)CC2)c1C (stereo not drawn)	17.9%[46.1 µM]	/	4.8%[46.1 µM]	-11.6%	5.1%	/
O=C(CN1CCCCC1)Nc1ccccc1Oc1ccccc1	-0.9%	-6.2	?	-3.2%	2.0%	-2.1
CCN(CC)CC(=O)Nc1ccc2c(c1)N(C(=O)CN(CC)CC)c1ccccc1CC2	?	-19.3	8.2µM*	i	-10.1%	14.3
Cc1cc(Cl)ccc1OC(C)C(=O)Nc1ccccc1N1CCOCC1 (stereo not drawn)	?	-9.0	?	-9.5%	-6.3%	-1.8
O=C(CN1C(=O)COc2ccc(S(=O)(=O)N3CCCC3)cc21)N1CCN(c2ccccc2)CC1	2.1%[46.1 µM]	/	/	-10.4%	-7.9%	/
Cc1cc(C)c2c(N=NN3CCCCC3)[nH]nc2n1	-11.5%	41.2*	?	i	-12.7%	38.3*
Cc1ccc(-c2nc3ccccc3c(=O)o2)cc1	/	/	/	/	/	23.1*
CN(C)CCCNc1cc(-c2ccccc2)nc2cc(-c3cccc(F)c3)nn12	/	-33.3	/	/	/	-8.9
CCCCNS(=O)(=O)NC(=O)C1=C(N2CCCC2)COC1=O	/	/	/	-5.6%	-1.0%	/
CCOc1ccccc1N1CC(C(=O)Nc2ccccc2N2CCOCC2)CC1=O (stereo not drawn)	28.4%	17.3	-15.4%	i	-11.1%	37.9*
Cc1nc(SCC(=O)Nc2cc(Cl)ccc2[N+](=O)[O-])nc(C)c1C	22.2%	-12.9	4.5%	i	-17.5%	-1.0
COC(=O)Nc1ccc(S(=O)(=O)N2CCC(C)CC2)cc1	6.3%	-1.3	2.0%	/	/	-3.1
CN(C)c1ccc(NC(=O)c2ccc([N+](=O)[O-])cc2Cl)cc1	?	75.3*	?	-17.9%	-17.6%	46.2*
O=C(N/N=C/C(Br)=C\c1ccccc1)c1ccc2nc[nH]c2c1	-22.6%	46.0	?	-27.7%	-23.6%	19.1*
O=C1NN(c2ccc(F)cc2)C(=O)/C1=C\c1cnn(-c2ccccc2)c1	/	-3.4	/	/	/	-1.3
O=C(N/N=C/c1ccccc1[N+](=O)[O-])C(=O)N1CCCC1	6.0%	51.7*	1.0%[46.1 µM]	-12.3%	-2.1%	20.0*
CC[C@@]1([C@@H]2O[C@@H]([C@H]3O[C@@](O)(CO)[C@H](C)C[C@@H]3C)C[C@@H]2C)CC[C@H]([C@]2(C)CC[C@]3(C[C@H](O)[C@@H](C)[C@@H]([C@@H](C)[C@@H](OC)[C@H](C)C(=O)O)O3)O2)O1 (stereo in doubt)	/	/	/	i	?	/
NC(=O)C1CCCN1C(=O)C(Cc1cnc[nH]1)NC(=O)C1CCC(=O)N1 (stereo not drawn)	/	11.2	/	/	/	-2.2
COc1ccc(OCC(=O)Nc2cccc(-c3nc4ccccc4o3)c2)cc1	3.2%	122.9*	-13.6%	/	/	44.7*
COc1ccc2occ(C(=O)c3ccc(N)cc3)c2c1	/	70.5*	/	/	/	39.2*
O=C(C1CCCCC1)N1C[C@H](n2cc(-c3ccc(F)cc3)nn2)[C@H](O)C[C@@H]1c1ccc(Cl)cc1	/	/	3.53µM*	/	/	/
COc1cc(-c2nn3c(-c4ccccc4)nnc3s2)cc(OC)c1OC	-22.4%	-9.6	?	/	/	-0.6
